Reference: PubChem BioAssay
Active and inactive are the calls of the source.

Tests used:
[1] = E. coli DRC41 culture turbidity changes, primary screen, E. coli filamentation inducer project, strain DRC41, OD650, 48 h (AID 1152);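 note: E. coli MC1000 strain DRC41 lacking acrAB efflux pump and sulA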; conditions: E. coli DRC41 (acrAB sulA), higher = more signal, called active from +8 up or from −8 down
[2] = small-molecule binders of probe aLefty1, primary screen, biochemical, small-molecule microarray, 635/667 nm fluorescence (AID 1153); conditions: higher = more signal;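 note: score merges spot fluorescence with signal-to-noise ratio from the scanned slide images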
[3] = PSAC antagonists in infected red cells, primary screen, cell-based, P. falciparum Indochina, OD700, 1 h (AID 1154); conditions: P. falciparum Indochina infected RBC osmotic lysis, higher = more signal, called active from +8 up or from −8 down
[4] = PSAC antagonists in infected red cells, primary screen, cell-based, P. falciparum Indochina, OD700, 2 h (AID 1155);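 note: lysis reports solute entry through the parasite surface anion channel PSAC; channel blockers reduce lysis of infected cells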; conditions: P. falciparum Indochina infected erythrocytes, osmotic lysis OD700; higher = more signal, called active from +8 up or from −8 down
[5] = osmotic lysis modulators in infected erythrocytes, primary screen, PSAC antagonist project, cell-based, P. falciparum Indochina, OD700, 3 h (AID 1156); conditions: higher = more signal, called active from +8 up or from −8 down
[6] = PSAC antagonists in infected red cells, primary screen, cell-based, P. falciparum Indochina, OD700, 18 h (AID 1157); conditions: P. falciparum Indochina infected erythrocytes, osmotic lysis OD700, 18 h; higher = more signal, called active from +8 up or from −8 down
[7] = modulators of S6 phosphorylation in cells, primary screen, cell-based, A549, cytoblot, luminescence, serum-stimulated (AID 1158); conditions: A549 phospho-S6 cytoblot, 5 h, higher = more signal;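 note: serum-stimulated A549 lung adenocarcinoma cells; signal is phosphorylated S6 detected by cytoblot immunostaining with HRP secondary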
[8] = molecular target: NADPH oxidase 2 (Homo sapiens) (UniProt P04839); assay: NOX2-dependent H2O2 signal modulators, primary screen, NOX inhibitor project, cell-based, HEK293-NOX2, PMA-stimulated, Amplex Red fluorescence (AID 1159); conditions: 45 min, higher = more signal, called active from +8 up or from −8 down; note: test concentration not given here
Sequence of NADPH oxidase 2 (Homo sapiens) (P04839 whole entry, looked up): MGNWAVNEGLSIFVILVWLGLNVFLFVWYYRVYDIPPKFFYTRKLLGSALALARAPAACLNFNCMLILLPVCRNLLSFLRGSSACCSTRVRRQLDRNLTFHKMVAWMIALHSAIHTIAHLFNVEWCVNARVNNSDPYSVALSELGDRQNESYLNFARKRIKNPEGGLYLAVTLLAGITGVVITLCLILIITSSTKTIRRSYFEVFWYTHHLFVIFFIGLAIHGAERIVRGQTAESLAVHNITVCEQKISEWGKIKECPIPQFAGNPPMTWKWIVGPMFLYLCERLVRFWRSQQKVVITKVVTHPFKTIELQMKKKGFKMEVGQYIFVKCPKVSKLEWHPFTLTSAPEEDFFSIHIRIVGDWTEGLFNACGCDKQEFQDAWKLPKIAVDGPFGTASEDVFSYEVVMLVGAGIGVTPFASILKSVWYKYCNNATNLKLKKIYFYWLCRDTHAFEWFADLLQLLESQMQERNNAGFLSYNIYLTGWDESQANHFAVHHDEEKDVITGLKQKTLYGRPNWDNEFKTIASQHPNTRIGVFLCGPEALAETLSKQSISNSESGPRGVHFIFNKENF

[9] = molecular target: NADPH oxidase 4 (Homo sapiens) (UniProt Q9NPH5); assay: NOX4-dependent H2O2 signal modulators, primary screen, NOX inhibitor project, cell-based, HEK293-NOX4, tetracycline-induced, Amplex Red fluorescence (AID 1160); conditions: 45 min, higher = more signal, called active from +8 up or from −8 down
Sequence of NADPH oxidase 4 (Homo sapiens) (Q9NPH5 whole entry, looked up): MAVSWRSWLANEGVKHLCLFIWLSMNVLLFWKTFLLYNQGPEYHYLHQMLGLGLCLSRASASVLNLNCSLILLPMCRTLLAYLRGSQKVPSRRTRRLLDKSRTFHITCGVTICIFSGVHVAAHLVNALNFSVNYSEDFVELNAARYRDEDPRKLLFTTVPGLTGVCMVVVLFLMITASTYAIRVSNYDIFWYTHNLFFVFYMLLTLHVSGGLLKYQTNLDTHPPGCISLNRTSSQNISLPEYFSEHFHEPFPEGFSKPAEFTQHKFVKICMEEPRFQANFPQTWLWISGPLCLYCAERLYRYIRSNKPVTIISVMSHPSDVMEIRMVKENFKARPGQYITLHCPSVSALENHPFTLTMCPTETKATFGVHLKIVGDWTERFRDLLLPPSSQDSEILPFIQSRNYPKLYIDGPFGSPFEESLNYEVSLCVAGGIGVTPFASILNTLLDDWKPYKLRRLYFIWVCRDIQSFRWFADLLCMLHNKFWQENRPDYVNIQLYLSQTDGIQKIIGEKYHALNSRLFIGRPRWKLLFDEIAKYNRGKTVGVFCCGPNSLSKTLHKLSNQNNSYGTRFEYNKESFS

[10] = molecular target: NADPH oxidase 5 (Homo sapiens) (UniProt Q96PH1); assay: NOX5-dependent H2O2 signal modulators, primary screen, NOX inhibitor project, cell-based, HEK293-NOX5, Amplex Red fluorescence (AID 1161); conditions: HEK293-NOX5, ionomycin, 45 min, higher = more signal
Sequence of NADPH oxidase 5 (Homo sapiens) (Q96PH1 whole entry, looked up): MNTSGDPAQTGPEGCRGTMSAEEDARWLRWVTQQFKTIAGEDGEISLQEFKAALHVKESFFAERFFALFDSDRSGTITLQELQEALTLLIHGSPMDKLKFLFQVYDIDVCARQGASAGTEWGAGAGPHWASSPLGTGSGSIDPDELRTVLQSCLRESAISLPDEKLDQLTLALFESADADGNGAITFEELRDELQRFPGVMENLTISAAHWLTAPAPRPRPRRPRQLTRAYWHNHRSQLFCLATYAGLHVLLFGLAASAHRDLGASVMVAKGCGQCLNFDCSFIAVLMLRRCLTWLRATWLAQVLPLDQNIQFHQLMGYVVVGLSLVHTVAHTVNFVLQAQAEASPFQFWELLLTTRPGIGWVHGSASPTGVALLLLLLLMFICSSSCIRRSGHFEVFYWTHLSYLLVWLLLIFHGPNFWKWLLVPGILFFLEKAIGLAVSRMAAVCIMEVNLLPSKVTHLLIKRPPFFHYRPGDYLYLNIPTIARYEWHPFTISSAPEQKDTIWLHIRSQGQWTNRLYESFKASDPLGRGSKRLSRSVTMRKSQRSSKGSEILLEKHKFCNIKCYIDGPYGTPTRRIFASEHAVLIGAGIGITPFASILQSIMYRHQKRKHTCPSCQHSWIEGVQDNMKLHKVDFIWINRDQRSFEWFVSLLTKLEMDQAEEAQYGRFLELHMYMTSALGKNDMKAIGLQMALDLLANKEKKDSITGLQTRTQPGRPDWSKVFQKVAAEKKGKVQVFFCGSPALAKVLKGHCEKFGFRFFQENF

[11] = A549 cell viability effects, profiling panel, calcein-AM fluorescence, 48 h, basal (AID 1162); conditions: higher = more signal; note: test concentration not given here
[12] = adipocyte viability effects, profiling panel, cell-based, 3T3-L1 adipocytes, calcein-AM fluorescence, 48 h, basal (AID 1163); conditions: 3T3-L1 adipocytes viability, higher = more signal; note: test concentration not given here
[13] = HepG2 cell viability effects, profiling panel, calcein-AM fluorescence, 48 h, basal (AID 1164); conditions: higher = more signal; note: test concentration not given here
[14] = MM1S cell viability effects, profiling panel, calcein-AM fluorescence, 48 h, basal (AID 1165); conditions: higher = more signal;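 note: viability of MM1S multiple myeloma cells under basal unstimulated conditions; test concentration not given here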
[15] = basal RPMI8226 viability, no added stimulus, profiling panel, cell-based, calcein-AM fluorescence, 48 h, PK04 Diversity Set (AID 1166); conditions: RPMI8226 myeloma viability, higher = more signal;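 note: cells grown under basal conditions without added stimulus; test concentration not given here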
[16] = basal HepG2 mitochondrial membrane potential changes, profiling panel, cell-based, JC-1 fluorescence, 24 h, 100 nL compound (AID 1167); conditions: higher = more signal; note: test concentration not given here
[17] = basal 3T3-L1 adipocyte mitochondrial potential changes, profiling panel, cell-based, JC-1 fluorescence, 3T3-L1 adipocytes, 24 h, 100 nL compound (AID 1168); conditions: JC-1 mitochondrial fluorescence, higher = more signal, called active from +8 up or from −8 down; note: test concentration not given here
[18] = basal RPMI8226 mitochondrial membrane potential changes, profiling panel, cell-based, JC-1 fluorescence, 24 h, 100 nL compound (AID 1169); conditions: RPMI8226 myeloma, JC-1 mitochondrial potential fluorescence, higher = more signal; note: test concentration not given here
[19] = basal MM1S mitochondrial membrane potential changes, profiling panel, cell-based, JC-1 fluorescence, 24 h, 100 nL compound (AID 1170); conditions: higher = more signal; note: test concentration not given here
[20] = A549 lung cancer cell viability effects, profiling panel, resazurin fluorescence, 24 h, PK04 Diversity Set (AID 1171); conditions: higher = more signal, called active from +8 up or from −8 down; note: test concentration not given here

Row | SMILES | z-score [1] | composite z-score [2] | z-score [3] | z-score [4] | z-score [5] | z-score [6] | z-score [7] | z-score [8] | z-score [9] | z-score [10] | z-score [11] | z-score [12] | z-score [13] | z-score [14] | z-score [15] | z-score [16] | z-score [17] | z-score [18] | z-score [19] | z-score [20]
1 | O=C1C[C@H](c2ccccc2)[C@H](c2ccc(Br)cc2)O1 | -1.16 (inactive) | -0.464 | -0.142 (inactive) | -1.13 (inactive) | -0.0291 (inactive) | -1.6 (inactive) | 1.61 | 0.146 (inactive) | -0.255 (inactive) | -0.446 | 1.43 | 0.172 | -0.0656 | 0.342 | 1.08 | 1.19 | 0.268 (inactive) | 0.563 | 0.891 | -0.317 (inactive)
2 | O=C1[C@H]2CCn3c(=O)n(-c4ccccc4)c(=O)n3[C@H]2[C@H](O)[C@@H]2O[C@H]12 | -0.323 (inactive) | -0.391 | -0.132 (inactive) | 0.105 (inactive) | 0.337 (inactive) | 0.304 (inactive) | -0.236 | -1.3 (inactive) | -0.584 (inactive) | 0.423 | 0.0313 | -0.226 | -0.352 | -1.32 | -0.19 | -0.237 | -0.169 (inactive) | -0.104 | -0.351 | -0.331 (inactive)
3 | CCOC(=O)[C@H](CC(C)C)NC(=O)CCC1CC(OC(=O)NCc2ccc3c(c2)OCO3)CC2(CCCC(COC(=O)NCCc3ccc(Cl)cc3)O2)O1 (stereo not given in full) | 0.386 (inactive) | 0.213 | 1.83 (inactive) | -0.39 (inactive) | -0.254 (inactive) | -0.144 (inactive) | -0.793 | 0.747 (inactive) | 0.575 (inactive) | 0.301 | 0.0432 | -0.179 | 0.0309 | -0.986 | 0.415 | -0.253 | 0.526 (inactive) | -0.966 | -0.238 | 0.39 (inactive)
4 | CC(C)=NOC(C)CN1CCCc2nc(C)c(C)cc21 (stereo not given) | -0.477 (inactive) | -0.012 | 0.421 (inactive) | 0.774 (inactive) | 0.175 (inactive) | 0.539 (inactive) | -0.558 | -0.369 (inactive) | -0.141 (inactive) | -0.281 | 0.755 | -0.588 | 0.272 | -0.237 | 0.0977 | 0.0197 | -0.24 (inactive) | -0.416 | 0.226 | -0.373 (inactive)
5 | COC(=O)[C@@H]1CC[C@H](C)[C@@H](c2ccc(Br)cc2)N1C[C@@H](O)CN=[N+]=[N-] | -1.67 (inactive) | -0.147 | 1.87 (inactive) | -0.514 (inactive) | 0.27 (inactive) | -0.956 (inactive) | 1.84 | 0.0777 (inactive) | -1.37 (inactive) | 0.126 | -0.618 | 0.379 | -0.494 | -0.682 | -1.4 | 0.462 | 0.866 (inactive) | 0.65 | -0.553 | 0.0136 (inactive)
6 | O=C1CCCC=C1C(O)c1ccc([N+](=O)[O-])cc1 (stereo not given) | 0.134 (inactive) | -0.217 | -0.487 (inactive) | -0.347 (inactive) | -0.324 (inactive) | -0.342 (inactive) | 0.317 | 1.42 (inactive) | 0.262 (inactive) | -0.56 | -0.419 | -0.388 | -0.0678 | -0.629 | 0.372 | -0.614 | -0.0489 (inactive) | 0.566 | 0.502 | -0.258 (inactive)
7 | CCOC(=O)[C@H](CC(C)C)NC(=O)CCC1CC(OC(=O)NCCc2ccc(F)cc2)CC2(CCCC(COC(=O)NCCOC)O2)O1 (stereo not given in full) | -1.39 (inactive) | -0.198 | 3.18 (inactive) | 0.621 (inactive) | 0.0768 (inactive) | -0.0213 (inactive) | -0.474 | -0.25 (inactive) | 0.998 (inactive) | 1.19 | 0.0721 | -1.02 | -0.384 | 0.695 | 0.124 | -1.21 | -0.459 (inactive) | 0.64 | 0.441 | 0.305 (inactive)
8 | CC(C)CON=C1C[C@@H](O)[C@@H](O)[C@@H]2[C@@H]3C(=O)N(Cc4ccc5c(c4)OCO5)C(=O)[C@@H]3CC[C@@H]12 | -0.0395 (inactive) | -0.28 | 7.64 (inactive) | 0.859 (inactive) | -0.0127 (inactive) | 0.548 (inactive) | -0.333 | -0.569 (inactive) | 0.409 (inactive) | 0.443 | 0.606 | -0.724 | -0.211 | 0.828 | -0.51 | 0.367 | 0.115 (inactive) | 0.492 | -1.49 | 0.471 (inactive)
9 | CC(C)(C)N1C(=O)[C@H]2[C@H]3[C@H](O)[C@H](O)CC(=NNC(=O)OCc4ccccc4)[C@@H]3CC[C@H]2C1=O | 0.323 (inactive) | -0.153 | 0.0391 (inactive) | 0.193 (inactive) | -0.279 (inactive) | -0.385 (inactive) | -0.731 | 0.788 (inactive) | 0.739 (inactive) | 0.0356 | 0.193 | -0.166 | -0.289 | 0.0671 | 0.489 | -0.813 | -0.323 (inactive) | -0.368 | -0.368 | -0.548 (inactive)
10 | COC(=O)[C@H](C)NC(=O)CCC1CC(OC(=O)NCc2ccc3c(c2)OCO3)CC2(CCCC(COC(=O)NCc3ccccc3)O2)O1 (stereo not given in full) | 1.07 (inactive) | -0.0061 | 1.08 (inactive) | 0.0056 (inactive) | 0.049 (inactive) | 0.272 (inactive) | 0.307 | 0.154 (inactive) | 1.22 (inactive) | 0.654 | 3.03 | -0.645 | 0.558 | -0.147 | 1.27 | 1.33 | 0.552 (inactive) | 0.195 | -0.882 | 0.409 (inactive)
11 | CC(CCC(=O)OC[C@H]1O[C@H](C#Cc2ccccc2)C=C[C@@H]1Oc1ccc(C)cc1)=NO[C@@H](C)c1cc(-c2c(C)cc(C)cc2C)no1 | 0.357 (inactive) | -0.0929 | 1.34 (inactive) | 0.674 (inactive) | 1.23 (inactive) | 0.221 (inactive) | 0.814 | 0.731 (inactive) | 0.344 (inactive) | 0.287 | -0.355 | 0.777 | -0.338 | -0.0941 | -2.61 | 1.78 | -0.495 (inactive) | 0.621 | 0.114 | -0.366 (inactive)
12 | O=C(NN=C1C[C@@H](O)[C@@H](O)[C@@H]2[C@@H]3C(=O)N(Cc4ccc5c(c4)OCO5)C(=O)[C@@H]3CC[C@@H]12)OCc1ccccc1 | -0.989 (inactive) | 0.184 | 6.62 (inactive) | -0.207 (inactive) | 0.465 (inactive) | -1.85 (inactive) | -0.0564 | -1.78 (inactive) | -1.08 (inactive) | -1.39 | -0.592 | 0.911 | -0.423 | 0.291 | -0.531 | 0.222 | 0.243 (inactive) | 0.967 | -1.65 | 0.729 (inactive)
13 | COC(=O)CC=C[C@@H](C)[C@@H](C=NOC[C@@H](O)COCc1ccco1)NS(=O)(=O)c1ccc(C)cc1 | 0.132 (inactive) | -0.186 | 1.25 (inactive) | 0.418 (inactive) | 0.0934 (inactive) | 0.391 (inactive) | -0.689 | 0.017 (inactive) | -0.202 (inactive) | -0.106 | -0.393 | -0.295 | 0.3 | -0.833 | -0.623 | -1.23 | 0.0134 (inactive) | -0.655 | -0.436 | -0.44 (inactive)
14 | COc1ccc(O[C@H]2C=C[C@@H](c3ccccc3)O[C@@H]2COC(=O)NCc2cccc3ccccc23)cc1 | -0.286 (inactive) | -0.0046 | 2.71 (inactive) | 0.896 (inactive) | -0.119 (inactive) | 0.515 (inactive) | -0.553 | 0.5 (inactive) | -0.0581 (inactive) | -0.406 | 0.152 | 0.0831 | -0.833 | -1.23 | -0.0376 | 0.194 | -0.351 (inactive) | 0.396 | -0.225 | 0.618 (inactive)
15 | COC(=O)[C@H](C)NC(=O)CCC1CC(OC(=O)NCc2ccc3c(c2)OCO3)CC2(CCCC(COC(=O)NCCCN3CCCC3=O)O2)O1 (stereo not given in full) | -0.37 (inactive) | 0.0326 | -0.881 (inactive) | 0.136 (inactive) | -0.257 (inactive) | -0.169 (inactive) | 0.0031 | 1.1 (inactive) | -1.51 (inactive) | -1.74 | -0.516 | -0.232 | -1.09 | -0.375 | -0.322 | -0.815 | -0.019 (inactive) | -0.838 | 0.224 | 0.468 (inactive)
